Data from PubChem BioAssay.
“And” between values parts separate entries of the source, which are not always exact repeats. Equal values may be shown once.

experiment: sensitizers of A549 cells to miR-34 induction, primary screen, imaging, A549 dox-inducible miR-34, nuclei and caspase counts (AID 1347080); details: A549 miR-34 inducible, Hoechst nuclei count, 48 h; measured here: total cells without miR-34 induction; note: test concentration not given here

Question: With `O=C(O)c1cc2cc(F)ccc2[nH]1` as the molecule, how does the cell count read?
Answer: 9650

Question: Which cell count does the source give for `COc1ccc(-c2cc(=O)c3c(OC)c(OC)c(OC)c(OC)c3o2)cc1` here?
Answer: 7340

Question: For `NC(=O)c1ccc[n+]([C@@H]2O[C@H](COP(=O)([O-])OP(=O)(O)OC[C@H]3O[C@@H](n4cnc5c(N)ncnc54)[C@H](O)[C@@H]3O)[C@@H](O)[C@H]2O)c1`, which cell count is on record?
Answer: 9780 and 12900

Question: Which cell count does the source give for `Cn1c(=O)[nH]c2ncn(C)c2c1=O` here?
Answer: 9920

Question: For `NC1(C(=O)O)CC1`, which cell count is on record?
Answer: 10200

Question: With `NCCCCN=C(N)N` as the molecule, how does the cell count read?
Answer: 9670

Question: With `N[C@@H](Cc1cc(I)c(Oc2ccc(O)c(I)c2)c(I)c1)C(=O)O` as the molecule, how does the cell count read?
Answer: 10800 and 12100

Question: Which cell count does the source give for `Cc1cc(C(C)(C)CC(C)(C)C)ccc1OCCOCC[N+](C)(C)Cc1ccccc1` here?
Answer: 2400 and 9540

Question: For `Cn1c(=O)c2[nH]c(C3CCCC3)nc2n(C)c1=O`, which cell count is on record?
Answer: 9710

Question: Which cell count does the source give for `CC(=O)N1CCN(c2ccc(OCC3CO[C@](Cn4ccnc4)(c4ccc(Cl)cc4Cl)O3)cc2)CC1` (some centres undefined) here?
Answer: 7380 and 6960 and 8630

Question: With `NCCCCC(=O)O` as the molecule, how does the cell count read?
Answer: 10300

Question: Which cell count does the source give for `CN[C@H](CC(=O)O)C(=O)O` here?
Answer: 10300

Question: Which cell count does the source give for `CN1CCc2cccc3c2C1Cc1ccc(O)c(O)c1-3` (centres undefined) here?
Answer: 8230 and 10400

Question: For `COc1c2ccoc2cc2oc(=O)ccc12`, which cell count is on record?
Answer: 9530

Question: Which cell count does the source give for `C=C1c2c(Cl)ccc(O)c2C(O)=C2C(=O)[C@]3(O)C(O)=C(C(N)=O)C(=O)[C@@H](N(C)C)[C@@H]3[C@@H](O)[C@H]12` here?
Answer: 9550

Question: For `NC(N)=NC(=O)c1nc(Cl)c(N2CCCCCC2)nc1N`, which cell count is on record?
Answer: 3990

Question: Which cell count does the source give for `CC(CN(C)C)CN1c2ccccc2Sc2ccccc21` (centres undefined) here?
Answer: 8490 and 10500

Question: With `CC(C(=O)O)c1ccc(N2Cc3ccccc3C2=O)cc1` (centres undefined) as the molecule, how does the cell count read?
Answer: 10700 and 12400

Question: With `O=c1cc(-c2ccccc2)oc2c(O)c(O)ccc12` as the molecule, how does the cell count read?
Answer: 2390
